The results in this text go back to PubChem BioAssay AID504452 (The Scripps Research Institute Molecular Screening Center, 2011).

The source made the active and inactive calls. Cut-off read from the data, not from the text of the source: active = activation above about 85%; inactive = the rest.

The target in the assay is Peroxisome proliferator-activated receptor gamma (Homo sapiens) (UniProt P37231). The assay is described as follows: PPARg partial agonist activation, primary screen, cell-based, luciferase reporter, luminescence (AID 504452).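 Note: Cos-1 cells carrying PPARgamma and a response element luciferase reporter.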 The following applies: at 5 µM, stronger effect = higher value; activation (% of full agonist control): measured here: relative to full agonist control. (A reporter such as luciferase makes a cellular process visible.)
Chain of Peroxisome proliferator-activated receptor gamma (Homo sapiens) (P37231 whole entry, looked up): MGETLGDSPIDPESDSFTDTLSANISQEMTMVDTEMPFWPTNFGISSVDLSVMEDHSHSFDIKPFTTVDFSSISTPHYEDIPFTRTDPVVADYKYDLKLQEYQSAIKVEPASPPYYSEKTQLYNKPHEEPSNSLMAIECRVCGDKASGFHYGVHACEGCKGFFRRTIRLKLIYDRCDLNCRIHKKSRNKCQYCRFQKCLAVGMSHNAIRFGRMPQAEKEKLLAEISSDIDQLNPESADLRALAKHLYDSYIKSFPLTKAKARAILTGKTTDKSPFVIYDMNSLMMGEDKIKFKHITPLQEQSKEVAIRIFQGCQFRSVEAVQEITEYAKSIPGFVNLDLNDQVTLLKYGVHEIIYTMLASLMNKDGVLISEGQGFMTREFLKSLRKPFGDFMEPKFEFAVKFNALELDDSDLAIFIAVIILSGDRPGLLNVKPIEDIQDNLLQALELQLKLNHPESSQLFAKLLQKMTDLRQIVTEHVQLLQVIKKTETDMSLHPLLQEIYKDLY

Consider `O=C1C(=O)N(CCCn2ccnc2)C(c2ccc(Cl)cc2)/C1=C(\O)c1ccc2c(c1)OCCO2` (centres undefined), for which the activation (% of full agonist control) was 41.5% and the activation (% of partial agonist control) is 91.9% (active).
For `O=c1[nH]c2cc3c(cc2cc1CN(Cc1ccccc1)Cc1nnnn1Cc1ccco1)OCCO3`, in that order: 35.1% and 77.6% (inactive).
For the compound `CC(Oc1ccc(F)cc1)C(=O)Nc1cc(S(=O)(=O)N2CCOCC2)ccc1N1CCCC1` (centres undefined), the activation (% of full agonist control) is 33.9% and the activation (% of partial agonist control) is 75.1% (inactive).
Consider `O=C(COc1coc(CN2CCc3ccccc3C2)cc1=O)Nc1ccc(F)cc1F`, for which the activation (% of full agonist control) was determined as 44.3% and the activation (% of partial agonist control) is 98.2% (active).
The like results for `O=C1C(=O)N(Cc2cccnc2)C(c2cccc(F)c2)/C1=C(/O)c1ccc2c(c1)OCO2` (centres undefined) were, in that order, 35.2% and 77.9% (inactive).
Regarding `O=C1C2CCCN2c2ccc(S(=O)(=O)N3CCOCC3)cc2N1Cc1cccc(C(F)(F)F)c1` (centres undefined), the activation (% of full agonist control) turned out to be 32.4% and the activation (% of partial agonist control) is 71.8% (inactive).
As to `COc1cc(C2/C(=C(/O)c3ccc(F)cc3)C(=O)C(=O)N2CCCC(=O)O)ccc1O` (centres undefined), the activation (% of full agonist control) came out at 37% and the activation (% of partial agonist control) was 82% (inactive).
Consider `Cc1[nH][nH]c(=O)c1C(c1c(C)[nH][nH]c1=O)c1cn(Cc2cccc3ccccc23)c2ccccc12`, for which the activation (% of full agonist control) worked out at 37.6% and the activation (% of partial agonist control) was 83.3% (inactive).
Regarding `COc1ccc2c(c1)c(=O)c(C(=O)c1ccc(C)cc1)cn2CC(=O)Nc1ccc(F)cc1`, the activation (% of full agonist control) is 45% and the activation (% of partial agonist control) is 99.5% (active).
As for `COc1ccc2nc(N3C(=O)C(O)=C(C(=O)c4ccco4)C3c3ccc(C)o3)sc2c1` (centres undefined), the activation (% of full agonist control) was 41.1% and the activation (% of partial agonist control) was 91.1% (active).
Consider `COc1cccc(NS(=O)(=O)c2ccc3c(c2)C2C=CCC2C(c2ccc(C(=O)O)cc2)N3)c1` (centres undefined), for which the activation (% of full agonist control) stood at 32.7% and the activation (% of partial agonist control) is 72.4% (inactive).
Regarding `CC(Oc1ccc(F)cc1)C(=O)Nc1ccc(N2CCOCC2)cc1N1CCOCC1` (centres undefined), the activation (% of full agonist control) was determined as 31.2% and the activation (% of partial agonist control) is 69.2% (inactive).
